We go through 29 compounds from PubChem BioAssay (Tox21).

A number with no mark means an inactive call. Results filed as inconclusive are left out. The source made the active and inactive calls. The call rests on the fitted dose curve; in most records, active means well fitted curve in the direction sought with a large enough effect in the repeat runs; inconclusive means weak or mixed curves; inactive means no such curve, though single readings can be large; an effect the other way counts as inactive or inconclusive.

A short description of experiment [1]: A CellTox Green Cytotoxicity Assay to monitor cytotoxicity in HepG2 cells - 8 hour (AID 1224890). Further: nearly all actives have a fitted effect of over 45% in size. An outline of the steps:
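Continuous culture of HepG2 cells with a membrane-impermeant DNA dye; rising fluorescence marks dead cells. Compound exposure lasted up to 40 h at 37 C, with reads every 8 h from 0 h.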

Experiment [2] in a line: qHTS assay to identify small molecule antagonists of the estrogen receptor alpha (ER-alpha) signaling pathway using the BG1 cell line in the presence of 0.1 nM 17-beta-estradiol - cell viability counter screen (AID 1259241). Further: nearly all actives have a fitted effect of over 40% in size. A digest of the protocol:
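Cytotoxicity counter-screen: live-cell protease activity measured by fluorescence (30 min reagent step) in the same wells. Cells were VM7Luc4E2 with endogenous ER-alpha and ERE-driven luciferase, treated 22 hr at 37C alongside 0.1 nM 17beta-estradiol final.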
(qHTS replaces the single test concentration by a dilution series.)

Experiment [3] in a line: qHTS assay to identify small molecule antagonists of the androgen receptor (AR) signaling pathway using the MDA cell line in the presence of 0.5 nM R1881 - cell viability counter screen (AID 1259242). Further: nearly all actives have a fitted effect of over 45% in size. An outline of the steps:
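Fluorescence from CellTiter-Fluor, which reports protease activity of live cells, was read 30 min after reagent addition to MDA-kb2 cells that had been incubated 16 hr with compound and 0.5 nM R1881.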

Experiment [4] deals with Estrogen receptor (Homo sapiens) (UniProt P03372). Put plainly: qHTS assay to identify small molecule antagonists of the estrogen receptor alpha (ER-alpha) signaling pathway using the BG1 cell line in the presence of 0.1 nM 17-beta-estradiol (AID 1259244). Further: nearly all actives have a fitted effect of over 50% in size. Further: potency means the concentration at half of the fitted maximal effect. An outline of the steps: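 Quantitative high-throughput screen in VM7Luc4E2 cells: compound plus 0.1 nM E2 (final), 22 h, 37C, 5% CO2; ONE-Glo added, 30 min room temperature, luminescence measured.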
Chain of Estrogen receptor (Homo sapiens) (P03372 whole entry, looked up): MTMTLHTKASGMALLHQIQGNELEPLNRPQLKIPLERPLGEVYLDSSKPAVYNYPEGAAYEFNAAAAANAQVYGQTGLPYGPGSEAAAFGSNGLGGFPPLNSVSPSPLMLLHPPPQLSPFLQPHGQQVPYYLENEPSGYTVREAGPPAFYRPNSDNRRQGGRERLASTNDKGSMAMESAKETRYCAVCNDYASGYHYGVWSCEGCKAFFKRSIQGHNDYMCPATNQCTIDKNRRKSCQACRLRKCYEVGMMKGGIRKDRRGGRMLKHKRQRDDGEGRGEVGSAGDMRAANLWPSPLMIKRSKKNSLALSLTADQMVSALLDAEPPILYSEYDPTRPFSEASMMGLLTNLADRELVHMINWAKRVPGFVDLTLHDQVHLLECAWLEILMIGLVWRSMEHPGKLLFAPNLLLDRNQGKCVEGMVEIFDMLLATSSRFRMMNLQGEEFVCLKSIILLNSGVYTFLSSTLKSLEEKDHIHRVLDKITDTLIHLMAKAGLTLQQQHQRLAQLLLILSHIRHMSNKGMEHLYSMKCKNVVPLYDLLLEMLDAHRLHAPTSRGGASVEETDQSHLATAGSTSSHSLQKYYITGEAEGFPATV

The nature of experiment [5]: qHTS assay to identify small molecule HDAC inhibitors (AID 1259364). Further: top concentration of the series differs between compounds; nearly all actives have a fitted effect of over 45% in size. A digest of the protocol:
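Endogenous HDAC class I/II activity was measured in wild-type HCT-116 cells by HDAC-Glo luminescence after 2 h compound treatment.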

Experiment [6] in a line: qHTS assay to identify small molecule HDAC inhibitors - cell viability counter screen (AID 1259365). Further: series mostly up to about 92 µM; nearly all actives have a fitted effect of over 50% in size. A digest of the protocol:
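CellTiter-Glo luminescence (30 min, room temperature) reported viability after a 2 h compound exposure at 37 C. Cells: wild-type HCT-116, 1,500 per well, seeded the night before.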

Experiment [7] is described as follows: qHTS assay to identify small molecule agonists of the sonic hedgehog signaling (Shh) pathway - cell viability counter screen (AID 1259366). Further: nearly all actives have a fitted effect of over 50% in size. A digest of the protocol:
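Cytotoxicity counter screen: CellTiter-Fluor reagent added after 23 h compound exposure, then 1 h at 37C and fluorescence read. Cells were 3T3 Gli1-Luc, seeded 2,000 per well and dosed 4 h post-plating.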

The nature of experiment [8]: qHTS assay to identify small molecule antagonists of the sonic hedgehog signaling (Shh) pathway - cell viability counter screen (AID 1259367). Further: nearly all actives have a fitted effect of over 55% in size. A digest of the protocol: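 Using CellTiter-Fluor, viability of Gli1-Luc reporter 3T3 cells is read by fluorescence in the wells used for the Shh luciferase assay. Treatment lasts 23 hr with conditioned medium, then reagent 1 hr at 37C.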
On the % scale 0 is the no-effect control and ±100 the full control effect.

Regarding `CCCOc1ccc(S(=O)(=O)N2CCN(CC)CC2)cc1-c1nc2c(CC)n(Cc3ccccn3)nc2c(=O)[nH]1`, the Potency result in experiment [1], in experiment [2], in experiment [3], in experiment [4], in experiment [5] and in experiment [6] was “inactive” throughout.
As to `Brc1cc(-c2ccc(Br)c(Br)c2Br)cc(Br)c1Br`, the Potency result in experiment [1], in experiment [2], in experiment [3], in experiment [4], in experiment [6] and in experiment [7] was “inactive” throughout. Moreover, the Potency entry in experiment [8] is “inactive”.
For the compound `CCC(C(=O)OCCOCCN(CC)CC)c1ccccc1` (stereo not given), the Potency entry in experiment [1], in experiment [2], in experiment [3], in experiment [4], in experiment [5] and in experiment [6] was “inactive” throughout. Moreover, the Potency entry in experiment [8] is “inactive”.
`CCCCCCCCCCCC[N+](C)(C)CCCS(=O)(=O)[O-]`: the Potency result in experiment [1], in experiment [2], in experiment [3], in experiment [4], in experiment [5] and in experiment [6] was “inactive” in each case. For the same compound, the Potency result in experiment [7] and in experiment [8] was “inactive” each time.
Regarding `CCOC(=O)OCC`, the Potency entry in experiment [1], in experiment [2], in experiment [3], in experiment [4], in experiment [6] and in experiment [7] was “inactive” each time. The Potency result in experiment [8] is “inactive”.
In the case of `CC1=CC(O)CC(C)(C)C1` (stereo not given), the Potency entry in experiment [1], in experiment [2], in experiment [3], in experiment [4], in experiment [6] and in experiment [7] was “inactive” each time. Further, the Potency result in experiment [8] is “inactive”.
For `CCCOCCOCCO`, the Potency entry in experiment [1], in experiment [2], in experiment [3], in experiment [4], in experiment [5] and in experiment [6] was “inactive” each time. Besides, the Potency result in experiment [8] was “inactive”.
As for `Nc1ccc(S(=O)(=O)O)c(N)c1`, the Potency result in experiment [1], in experiment [2], in experiment [3], in experiment [4], in experiment [5] and in experiment [6] was “inactive” each time. Moreover, the Potency result in experiment [7] and in experiment [8] was “inactive” throughout.
As for `CCc1c2c(nc3ccc(OC(=O)N4CCC(N5CCCCC5)CC4)cc13)-c1cc3c(c(=O)n1C2)COC(=O)[C@]3(O)CC`, the Potency result in experiment [1], in experiment [2], in experiment [3], in experiment [5], in experiment [6] and in experiment [8] was “inactive” each time. Also, the Potency in experiment [4] is 23.7 µM (active).
Consider `CC(=O)[C@H]1CC[C@H]2[C@@H]3C=CC4=CC(=O)CC[C@@]4(C)[C@@H]3CC[C@]12C`, for which the Potency result in experiment [1], in experiment [2], in experiment [3], in experiment [4], in experiment [5] and in experiment [6] was “inactive” throughout. Further, the Potency entry in experiment [7] and in experiment [8] was “inactive” each time.
Take `C=CCCCCCCCCCCCCCCCC`: the cytotoxicity increase in experiment [1] is -16.6% [at 6.97 µM]. Further, the activity change, negative = cytotoxicity is 0.274% [at 8.39 µM] in experiment [2] and -1.22% [at 8.39 µM] in experiment [6]. The viability change, negative = cytotoxic in experiment [3] is 2.55% [at 8.39 µM]; in experiment [8], 0.663% [at 8.39 µM]. Also, the activity change, negative = inhibition in experiment [4] was 11.9% [at 8.39 µM]; in experiment [5], 2.22% [at 8.39 µM].
For `O=C(O)c1cccnc1C(=O)O`, the Potency result in experiment [1], in experiment [2], in experiment [3], in experiment [4], in experiment [5] and in experiment [6] was “inactive” each time. In addition, the Potency entry in experiment [7] and in experiment [8] was “inactive” in each case.
For `Cc1ccnc2ccccc12`, the Potency result in experiment [1], in experiment [2], in experiment [3], in experiment [4] and in experiment [6] was “inactive” in each case.
Take `O=C(O)c1cccc(O)c1`: the Potency entry in experiment [1], in experiment [2], in experiment [3], in experiment [4], in experiment [6] and in experiment [7] was “inactive” in each case. In experiment [8], the Potency entry was “inactive”.
`CCn1nc(C)c2c1C(=O)NCC(c1ccc(O)cc1)=N2`: the Potency result in experiment [1], in experiment [2], in experiment [3], in experiment [4], in experiment [5] and in experiment [6] was “inactive” each time. Moreover, the Potency entry in experiment [7] and in experiment [8] was “inactive” each time.
Consider `CC(N)CN` (stereo not given), for which the Potency result in experiment [1], in experiment [2], in experiment [3], in experiment [4], in experiment [5] and in experiment [6] was “inactive” in each case. Moreover, the Potency result in experiment [8] is “inactive”.
On to `COCC(O)CO` (stereo not given), for which the Potency result in experiment [1], in experiment [2], in experiment [3], in experiment [4], in experiment [6] and in experiment [7] was “inactive” each time. In experiment [8], the Potency entry was “inactive”.
For `CCOC(=N)CC(=O)OCC`, the Potency entry in experiment [1], in experiment [2], in experiment [3], in experiment [4], in experiment [6] and in experiment [7] was “inactive” each time. The Potency entry in experiment [8] was “inactive”.
With `CC(C)c1nnc2ccc(-c3ocnc3-c3cc(F)ccc3F)cn12`, the Potency entry in experiment [1], in experiment [2], in experiment [3], in experiment [5], in experiment [6] and in experiment [8] was “inactive” each time. Besides, the Potency in experiment [4] is 30.6 µM (active).
Turning to `CCCCCCCCCCCCCCCCBr`, in experiment [1], the cytotoxicity increase is -4.5% [at 15.8 µM]. In addition, the results for the activity change, negative = cytotoxicity in experiment [2] and in experiment [6] were 1.42% [at 19 µM] and 1.54% [at 19 µM], respectively. The viability change, negative = cytotoxic was 2.08% [at 19 µM] in experiment [3] and -2.38% [at 19 µM] in experiment [8]. Moreover, the values for the activity change, negative = inhibition in experiment [4] and in experiment [5] were 3% [at 19 µM] and 4.52% [at 19 µM], respectively.
In the case of `CCC(C)(C)C1CCC(O)CC1` (stereo not given), the Potency result in experiment [1], in experiment [2], in experiment [3], in experiment [4], in experiment [5] and in experiment [6] was “inactive” each time. Also, the Potency entry in experiment [7] and in experiment [8] was “inactive” each time.
With `O=C(/C=C/c1ccccc1)OCCCc1ccccc1`, the Potency entry in experiment [1], in experiment [2], in experiment [3], in experiment [4], in experiment [5] and in experiment [6] was “inactive” in each case. In addition, the Potency result in experiment [7] and in experiment [8] was “inactive” throughout.
On to `CCOc1cc(N)c(Cl)cc1C(=O)NCC1CN(Cc2ccc(F)cc2)CCO1` (stereo not given), for which the Potency entry in experiment [1], in experiment [2], in experiment [3], in experiment [4], in experiment [5] and in experiment [6] was “inactive” in each case. Besides, the Potency result in experiment [8] was “inactive”.
On to `CCn1cc(C(=O)O)c(=O)c2cc(F)c(N3CCNCC3)nc21`, for which the Potency result in experiment [1], in experiment [2], in experiment [3], in experiment [4], in experiment [5] and in experiment [6] was “inactive” each time. Also, the Potency result in experiment [7] and in experiment [8] was “inactive” throughout.
Regarding `O=S1OCCO1`, the Potency result in experiment [1], in experiment [2], in experiment [3], in experiment [4], in experiment [5] and in experiment [6] was “inactive” in each case. In addition, the Potency entry in experiment [7] and in experiment [8] was “inactive” each time.
Turning to `CCC1(C)CC(=O)NC1=O` (stereo not given), the Potency result in experiment [1], in experiment [2], in experiment [3], in experiment [4], in experiment [5] and in experiment [6] was “inactive” each time. Moreover, in experiment [8], the Potency result was “inactive”.
As to `C[Si](NC1CCCCC1)(NC1CCCCC1)NC1CCCCC1`, the Potency entry in experiment [1], in experiment [2], in experiment [3], in experiment [4], in experiment [5] and in experiment [6] was “inactive” each time. For the same compound, the Potency entry in experiment [7] and in experiment [8] was “inactive” in each case.
`CC(Cl)C(Cl)Cl` (stereo not given): the Potency result in experiment [1], in experiment [2], in experiment [3], in experiment [4], in experiment [5] and in experiment [6] was “inactive” throughout. Also, in experiment [8], the Potency result was “inactive”.
Consider `Cc1oc(C)c(C(=O)Nc2ccccc2)c1C`, for which the Potency entry in experiment [1], in experiment [2], in experiment [3], in experiment [6], in experiment [7] and in experiment [8] was “inactive” in each case. Moreover, the Potency in experiment [4] is 24.3 µM (active).
